Shown are actives, neighbours in structure and some others; about 5.4% of the full set was active somewhere.
Beta apoptosis = beta cell apoptosis inhibition. AID 435005. INS-1E cytokine-induced death, ATP luminescence, 48 h; percent of positive-control rescue, neutral wells zero. 0.8% of 300,000 active. protection from apoptosis, % (no concentration beside the values);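 active means Every replicate reaches about 75%, or at least half do and their mean reaches it too, limit read from the data; inconclusive means At least half of replicates reach the limit but their mean does not; inactive means Under half of replicates reach the limit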;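 further: 0% = cytokine-treated negative control wells and 100% = positive control rescue; higher means more ATP so stronger rescue from cytokine killing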
MPTP block = blocks calcium-induced mitochondrial swelling. AID 602449. isolated mouse mitochondria, Ca2+ swelling absorbance, 30 min. 1.4% of 360,000 active. inhibition, % at 10 µM;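 active means inhibition of 50% or more, scaled per plate between neutral and stimulator controls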;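 further: 0% = DMSO wells given calcium and 100% = 1 mM EGTA wells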
Calb FLC = C. albicans growth modulation with fluconazole; 0.57% of 300,000 active; C. albicans CaCi-2 (fluconazole-resistant clinical isolate) + fluconazole, Alamar Blue growth, 48 h; growth inhibition, % (test concentration not listed);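 active means growth inhibition above about 58% in most replicates, limit read from the data, passing the limit was not always enough; inconclusive means exactly half the replicates above a set limit; inactive means most replicates below a set limit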;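 further: all wells also contain fluconazole at 8 µg/ml as a sub-toxic cotreatment; 0% = median of DMSO wells and 100% = median of geldanamycin control wells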
CSC inhib = blocks cancer stem cells; cancer stem cell-like cells viability, luminescence; inhibition, % at 7.5 µM; 1.1% of 300,000 active; AID 2717; in the data active means inhibition above about 75%; inconclusive means no clear call, values can overlap the other calls; tested in HMLE shEcad cells
SKKanGAS inh = SKKanGAS growth inhibition; inhibition, % at 7.5 µM; 1.3% of 300,000 active; S. pyogenes SKKanGAS, kanamycin growth, BacTiter-Glo, 6 h; AID 1662;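 active means mean replicate score, as percent of positive control median, at least 50; inconclusive means mean below 50 but one replicate at or above 50; inactive means mean and every replicate below 50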;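 further: strain carries kanamycin resistance gene driven by streptokinase promoter and grows in 40 µg/ml kanamycin; loss of luminescence reflects streptokinase promoter inhibition or plain growth inhibition; 0% = median of DMSO wells and 100% = positive control at its reference dose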
Mdm2 MdmX PPI = disrupts the human Mdm2-MdmX interaction | AID 485346 | inhibition, % at 8 µM | SaOS-2 split-luciferase Mdm2/MdmX complementation, luminescence | 3% of 330,000 active | O15151+Q00987;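 active means inhibition of at least 50% at 8 µM in the primary screen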
Target sequence (O15151 whole entry, looked up): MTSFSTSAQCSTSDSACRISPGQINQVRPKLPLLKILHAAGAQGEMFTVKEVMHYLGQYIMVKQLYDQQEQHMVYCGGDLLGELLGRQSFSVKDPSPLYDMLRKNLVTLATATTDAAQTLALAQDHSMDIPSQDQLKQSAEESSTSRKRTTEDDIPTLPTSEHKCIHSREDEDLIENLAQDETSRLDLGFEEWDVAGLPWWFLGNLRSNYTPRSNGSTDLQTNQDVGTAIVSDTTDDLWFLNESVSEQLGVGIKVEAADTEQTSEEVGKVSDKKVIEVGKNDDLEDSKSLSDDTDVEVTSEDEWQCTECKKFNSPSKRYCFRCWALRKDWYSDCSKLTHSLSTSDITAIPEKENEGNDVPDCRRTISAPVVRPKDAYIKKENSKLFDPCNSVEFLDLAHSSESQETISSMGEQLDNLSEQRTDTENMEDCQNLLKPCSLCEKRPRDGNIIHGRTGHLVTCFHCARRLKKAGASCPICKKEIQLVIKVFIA
Target sequence (Q00987 whole entry, looked up): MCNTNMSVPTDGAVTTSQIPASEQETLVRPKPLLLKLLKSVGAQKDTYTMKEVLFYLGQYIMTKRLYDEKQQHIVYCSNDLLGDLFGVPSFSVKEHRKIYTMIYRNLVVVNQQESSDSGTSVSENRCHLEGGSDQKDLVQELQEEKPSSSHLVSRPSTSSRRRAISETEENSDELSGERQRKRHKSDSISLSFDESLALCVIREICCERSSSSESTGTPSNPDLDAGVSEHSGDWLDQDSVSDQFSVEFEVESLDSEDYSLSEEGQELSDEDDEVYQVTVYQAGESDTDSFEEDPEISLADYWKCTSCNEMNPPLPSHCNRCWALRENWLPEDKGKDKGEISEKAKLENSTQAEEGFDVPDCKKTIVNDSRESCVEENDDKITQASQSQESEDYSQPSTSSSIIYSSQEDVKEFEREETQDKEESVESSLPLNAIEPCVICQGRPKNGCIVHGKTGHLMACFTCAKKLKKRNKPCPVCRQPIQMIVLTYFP
The depositor's hits bear a star.

`S=c1[nH]c2cc(Cl)c3cccnc3c2o1` gave Beta apoptosis -6.7, MPTP block 0.4, Calb FLC 78.7*, CSC inhib -10.6, SKKanGAS inh 8.4 and Mdm2 MdmX PPI 12.3.
For COc1ccccc1Nc1nc2nonc2nc1N1CCC(C)CC1 the results were MPTP block 1.1, Calb FLC -10.3, SKKanGAS inh -2.3 and Mdm2 MdmX PPI 4.9.
Screening Cc1ccc(S(=O)(=O)/N=C2\C=C(Nc3cccc(C(=O)O)c3)C(=O)c3ccccc32)cc1 returned Beta apoptosis 21.0, MPTP block 12.9, Calb FLC 18.5, SKKanGAS inh 87.2* and Mdm2 MdmX PPI -4.0.
`Fc1cccc2sc(Nc3nnc(-c4ccco4)o3)nc12` gave Beta apoptosis 27.5, MPTP block 1.1, Calb FLC 85.2*, CSC inhib 23.3, SKKanGAS inh 71.6* and Mdm2 MdmX PPI 3.9.
For Cn1c(N)c(C(=O)COC(=O)CCc2c[nH]c3ccccc23)c(=O)n(C)c1=O the results were Beta apoptosis -8.9, MPTP block 1.3, Calb FLC 3.5, CSC inhib -1.5, SKKanGAS inh 62.9* and Mdm2 MdmX PPI 7.3.
CC12CCC(C(=O)NNc3ccc([N+](=O)[O-])cc3)(CC1=O)C2(C)C (configuration not stated) was read as Beta apoptosis -1.5, MPTP block 0.5, Calb FLC 120.7*, CSC inhib -11.2, SKKanGAS inh 4.4 and Mdm2 MdmX PPI 35.5.
For Cc1ccc(S(=O)(=O)/N=C2\C(=O)c3ccccc3C([O-])=C2n2cc[n+](CCC(C)C)c2)cc1 the results were Beta apoptosis 90.5*, MPTP block -1.1, Calb FLC 50.9, CSC inhib 15.8, SKKanGAS inh 30.4 and Mdm2 MdmX PPI 21.3.
`COc1ccc2sc(-c3ccccc3OC)c(-c3ccc(O)cc3)c2c1` gave Beta apoptosis -0.6, MPTP block 0.6, CSC inhib 108.5* and Mdm2 MdmX PPI 22.2.
For O=C(NC(=S)Nc1cccc(Cl)c1N1CCCCC1)c1ccco1 the results were Beta apoptosis 7.9, MPTP block 14.5, Calb FLC -4.3, CSC inhib 77.2*, SKKanGAS inh 36.3 and Mdm2 MdmX PPI 12.6.
Screening N#CC1=C2SC=C(c3ccc(Br)cc3)N2CCCC1=O returned Beta apoptosis 12.9, MPTP block 0.1, Calb FLC 24.7, CSC inhib 86.2*, SKKanGAS inh 41.1 and Mdm2 MdmX PPI -167.6.
For CC(=O)N1N=C(c2ccco2)CC1c1ccco1 (configuration not stated) the results were Beta apoptosis -8.1, MPTP block 1.7, Calb FLC 18.3, CSC inhib -8.7, SKKanGAS inh -2.1 and Mdm2 MdmX PPI 6.7.
Screening O=C(NC(=S)Nc1cccc2[nH]ncc12)c1ccccc1 returned Beta apoptosis -13.6, MPTP block -5.1, Calb FLC -9.2, CSC inhib -6.9, SKKanGAS inh 1.2 and Mdm2 MdmX PPI 16.9.
Screening CC1CCC2C(=O)N(c3ccc(NC4CCCCC4)c([N+](=O)[O-])c3)C(=O)C2C1 (configuration not stated) returned Beta apoptosis -2.3, MPTP block 0.8, Calb FLC -2.7, CSC inhib 76.1*, SKKanGAS inh -21.4 and Mdm2 MdmX PPI -7.0.
Screening COc1ccc(/C=C/C(=O)c2ccc[nH]2)c(OC)c1OC returned Beta apoptosis -7.7, MPTP block 0.6, Calb FLC -2.5, CSC inhib -6.4, SKKanGAS inh 3.3 and Mdm2 MdmX PPI 7.7.
For CC1CC(C)CN(S(=O)(=O)N2CCCC(C(=O)NCCc3ccc(Cl)cc3)C2)C1 (configuration not stated) the results were Beta apoptosis 4.9, MPTP block -1.3, Calb FLC 7.1, CSC inhib -6.1, SKKanGAS inh -4.5 and Mdm2 MdmX PPI 24.0.
For O=C(N/N=C/c1c[nH]c2ccccc12)c1[nH]c2ccc(Br)cc2c1-c1ccccc1 the results were MPTP block 4.4, Calb FLC 16.7 and SKKanGAS inh 72.7*.
CC(=O)NCCNc1nc2cc(-c3ccc(Cl)cc3C)sc2c(=O)n1C was read as MPTP block -0.6.
CC(C)N(C(=O)CSc1nc2ccccc2n1-c1ccccc1)C(C)C was read as Beta apoptosis -5.4, MPTP block -3.4, Calb FLC 4.0, CSC inhib 77.5*, SKKanGAS inh -12.1 and Mdm2 MdmX PPI 17.0.
Screening CC1(C)SC2C(NC(=O)C3(N)CCCCC3)C(=O)N2C1C(=O)O (configuration not stated) returned MPTP block -0.3.
`COc1ccc(CN2CCc3ccc(NC(=O)c4ccncc4)cc3C2)c(F)c1` gave Beta apoptosis 4.2, MPTP block -1.2, Calb FLC -7.2, CSC inhib -7.6, SKKanGAS inh 49.8* and Mdm2 MdmX PPI 32.9.
`C[C@H](CO)N1C[C@H](C)[C@@H](CN(C)S(=O)(=O)c2ccccc2)Oc2ccc(NC(=O)Nc3ccc(C(F)(F)F)cc3)cc2C1=O` gave Beta apoptosis -5.5, MPTP block 0.7, CSC inhib 102.2* and Mdm2 MdmX PPI 45.3.
For Cc1cc(OCC(O)CN(C)C(=O)C(C)Oc2ccccc2)ccc1Cl (configuration not stated) the results were Beta apoptosis -2.6, MPTP block 1.2, Calb FLC 8.2, CSC inhib -8.3, SKKanGAS inh -1.7 and Mdm2 MdmX PPI -5.5.
For Cc1ccc(S(=O)(=O)/N=C2\C=C(Nc3cccc(C(=O)O)c3)C(=O)c3ccccc32)c(C)c1 the results were Beta apoptosis 95.3*, MPTP block 9.5, Calb FLC -0.1, CSC inhib 64.6, SKKanGAS inh 68.5* and Mdm2 MdmX PPI 36.8.
Screening CC1(C)Cc2nc3sc(C(N)=O)c(N)c3cc2CO1 returned Beta apoptosis 4.3, MPTP block 0.1, Calb FLC -9.7, CSC inhib 13.0, SKKanGAS inh 4.3 and Mdm2 MdmX PPI -5.3.
COC(=O)C1(C)CCCC2(C)C1CCC13OCC(CC21)C(O)(C(C)C)C3O (configuration not stated) was read as MPTP block -0.2.
Cc1c(NC(=O)c2cccc(NC(=O)Cc3ccccc3F)c2)c(=O)n(-c2ccccc2)n1C was read as Beta apoptosis -1.2, MPTP block -1.8 and Mdm2 MdmX PPI -7.0.
`O=c1[nH]c(Nc2ccc3c(c2)OCCO3)nnc1Cc1ccccc1` gave MPTP block 0.1, Calb FLC 120.2*, CSC inhib -1.2, SKKanGAS inh 9.5 and Mdm2 MdmX PPI -3.2.

High-throughput results: PubChem, several laboratories
